In ChEMBL document CHEMBL3988442, “University of Dundee, Small-Polar-MMV Screening Library” (2021):

How the values were obtained:
[1] = biological target: T1, Aspartate--tRNA(Asp/Asn) ligase (Mycobacterium tuberculosis (strain ATCC 25618 / H37Rv)) (UniProt P9WFW3); test: Assay for Asp RNA synthetase-1 from Mycobacterium tuberculosis; type: functional; set-up: scale not given: direction of the effect not stated beside the values; details: 30 µM; also: in the data most compounds retested in dose-response had high values
T1 sequence (whole entry): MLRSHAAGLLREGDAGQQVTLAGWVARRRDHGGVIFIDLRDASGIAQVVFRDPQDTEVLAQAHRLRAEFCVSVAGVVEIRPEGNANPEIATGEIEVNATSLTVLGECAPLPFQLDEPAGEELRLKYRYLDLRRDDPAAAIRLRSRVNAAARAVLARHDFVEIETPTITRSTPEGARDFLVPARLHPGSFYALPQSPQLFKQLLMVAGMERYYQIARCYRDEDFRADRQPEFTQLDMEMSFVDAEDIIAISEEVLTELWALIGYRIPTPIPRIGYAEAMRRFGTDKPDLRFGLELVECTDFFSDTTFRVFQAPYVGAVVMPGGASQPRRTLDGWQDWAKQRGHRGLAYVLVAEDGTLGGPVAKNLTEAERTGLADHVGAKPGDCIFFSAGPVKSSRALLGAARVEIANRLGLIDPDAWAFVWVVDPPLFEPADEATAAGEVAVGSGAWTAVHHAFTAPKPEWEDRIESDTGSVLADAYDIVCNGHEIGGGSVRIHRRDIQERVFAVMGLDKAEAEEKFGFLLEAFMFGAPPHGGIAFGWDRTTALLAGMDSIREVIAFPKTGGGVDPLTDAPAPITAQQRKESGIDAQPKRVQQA

[2] = biological target: Shiga toxin 2 (Escherichia coli O157:H7) (UniProt P09385+P09386); test: E. coli 0.157:H7 Shiga Toxin SOP - stx2 screening assay; type: functional; set-up: scale not given: direction of the effect not stated beside the values; details: 30 µM

Row | SMILES | Percent Effect [1] [%] | Percent Effect [2] [%]
1 | COCC(=O)N1CCC(c2cc(C(F)(F)F)n3ccnc3n2)CC1 | -2.99 | -10.9
2 | NC(=O)Cn1cc(NC(=O)N2CCCC2)cn1 | -2.12 | -31.6
3 | COC(=O)c1cccc(NC(=O)CCn2nc(-c3cccs3)oc2=O)c1 | 1.89 | 18.1
4 | CCc1nc2n(n1)CC(NCc1ccnc(-c3ccccc3)n1)CC2 (stereo not drawn) | -7.45 | 5.5
5 | O=C(N1CCOCC1)N1CCc2ncnc(NC3CC3)c2CC1 | 6.32 | -39.4
6 | COC(=O)CCC(=O)N1CCc2[nH]nc(-c3ccc(F)c(F)c3)c2C1 | 5.15 | -11.9
7 | CCNC(=O)N1CCN(C(=O)c2cc(Cl)cc3cccnc23)CC1 | -3.21 | -11.9
8 | Cn1cc(CN2CCCC3(CCCN3S(C)(=O)=O)C2)cn1 (stereo not drawn) | 6.18 | -11.1
9 | CCOc1ccc(CC(CNC(=O)c2occc2C)C(N)=O)cc1 (stereo not drawn) | 2.25 | 23.6
10 | COc1c(CNCc2ccc(CN(C)C)cc2)c(C)nn1C | 2.29 | -30.1
11 | CC(CN1CCCC1)C(=O)N1CCC(c2nccn2CC2CC2)CC1 (stereo not drawn) | -0.479 | -15.6
12 | CC(C)c1ncc(S(C)(=O)=O)c(C2CCCNC2)n1 (stereo not drawn) | -1.91 | 10.4
13 | O=C1CCCc2cc(-c3csc(CCN4CCOC4=O)n3)ccc2N1 | -6.83 | -35.7
14 | CCOc1nnc(CN2CCOC(CNc3cccnn3)C2)s1 (stereo not drawn) | 4.86 | -50.9
15 | Cc1nc(-c2cccc(C(=O)O)c2)cc(C2CCN(C(C)C)C2)n1 (stereo not drawn) | -4.63 | 4.12
16 | CC(C)c1nc(CN(C)C2CCN(Cc3nc(C4CC4)no3)C2)no1 (stereo not drawn) | 5.06 | -26.4
17 | Cc1c[nH]c(CN(C)C(=O)C2CC(=O)N(Cc3ccncc3)C2)n1 (stereo not drawn) | 2.33 | -32.5
18 | Cc1nc(Nc2nccs2)cc(C2CCCN2C2CCOCC2)n1 (stereo not drawn) | -3.08 | 3.58
19 | Cc1ccc(NC(C)C(=O)NCc2cccs2)cc1C (stereo not drawn) | 3.13 | -30.8
